Compounds without any hit were thinned out: in the full panel of roughly 79,000, 15% have a hit. Values without a mark were called inactive. Active and inactive are the calls of the source. Rule as the data show it: active = growth inhibition above about 70%; inactive = the rest.
Columns and labels:
[1] = NCI Yeast Anticancer Drug Screen. Data for the rad50 strain (AID 155);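 also: 0% = growth of vehicle-only cultures of the same strain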; conditions: S. cerevisiae rad50 strain growth inhibition; at 50.0 µM; stronger effect = higher value
Procedure, shortened: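 Vehicle-treated cultures provide the reference for the growth inhibition reported for compound-exposed, repair-deficient yeast.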

[2] = NCI Yeast Anticancer Drug Screen. Data for the mec2-1 strain (AID 157); conditions: S. cerevisiae mec2-1 strain, at 50.0 µM, stronger effect = higher value
Procedure, shortened: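 Strain: mec2-1 (DNA repair/cell cycle alteration). Compound exposure, then growth measured; inhibition expressed relative to vehicle.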

[3] = NCI Yeast Anticancer Drug Screen. Data for the sgs1 mgt1 strain (AID 161);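 also: 0% = growth of cultures given vehicle only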; conditions: S. cerevisiae sgs1 mgt1 strain, at 50.0 µM, stronger effect = higher value
Procedure, shortened: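 Genetically altered yeast, compound exposure, growth inhibition relative to vehicle.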

[4] = NCI Yeast Anticancer Drug Screen. Data for the cln2 rad14 strain (AID 165);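 also: 0% = growth equal to vehicle treated cultures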; conditions: S. cerevisiae cln2 rad14 strain, at 50.0 µM, stronger effect = higher value
Procedure, shortened: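 Compounds are applied to the cln2 rad14 yeast strain, and growth is then compared with that of vehicle-treated cultures to give inhibition.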

[5] = NCI Yeast Anticancer Drug Screen. Data for the bub3 strain (AID 167); conditions: S. cerevisiae bub3 mutant strain, at 50.0 µM, stronger effect = higher value
Procedure, shortened: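 Mutant yeast screening strain plus compound; vehicle-treated cultures serve as the 0% inhibition reference.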

[6] = NCI Yeast Anticancer Drug Screen. Data for the mlh1 rad18 strain (AID 175); conditions: S. cerevisiae mlh1 rad18 strain growth inhibition; at 50.0 µM; stronger effect = higher value
Procedure, shortened: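 Read-out is yeast growth inhibition, calculated against vehicle-only controls. The compound was applied to a strain engineered with DNA damage repair alterations.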

COc1ccc(NC(=O)C(=O)C(CC2C(=O)NC(=S)NC2=O)C(=O)c2ccc3ccccc3c2)c([N+](=O)[O-])c1 (stereo not given)
growth inhibition [1]: -10.7%
growth inhibition [2]: 1.35%
growth inhibition [3]: 13.1%
growth inhibition [4]: -30.1%
growth inhibition [5]: 31.2%
growth inhibition [6]: 3.5%

O=C(NCCN1CCOCC1)c1ccc2cc(C(=O)N3CC(CCl)c4ccc([N+](=O)[O-])cc43)[nH]c2c1 (stereo not given)
growth inhibition [1]: 88.5% (active)
growth inhibition [2]: 92.2% (active)
growth inhibition [3]: 88% (active)
growth inhibition [4]: 88.8% (active)
growth inhibition [5]: 89.8% (active)
growth inhibition [6]: 89.9% (active)

CCOC(OCC)c1ccccc1
growth inhibition [1]: 7.95%
growth inhibition [2]: -5%
growth inhibition [3]: -4.95%
growth inhibition [4]: -11.9%
growth inhibition [5]: 6.6%
growth inhibition [6]: 14.2%

O=C1C2CCC(C2)[CH]1[Hg][Cl] (stereo not given)
growth inhibition [1]: 99.4% (active)
growth inhibition [2]: 99.7% (active)
growth inhibition [3]: 99.5% (active)
growth inhibition [4]: 99% (active)
growth inhibition [5]: 99.3% (active)
growth inhibition [6]: 99.5% (active)

CCNC(Cc1ccccc1)C1CCCO1 (stereo not given)
growth inhibition [1]: 3.15%
growth inhibition [2]: -0.35%
growth inhibition [3]: -15.6%
growth inhibition [4]: 2%
growth inhibition [5]: -18.4%
growth inhibition [6]: -27.9%

COc1cc(CC(C)N)ccc1O (stereo not given)
growth inhibition [1]: 7.9%
growth inhibition [2]: -9.4%
growth inhibition [3]: -14.2%
growth inhibition [4]: -46.4%
growth inhibition [5]: 21.6%
growth inhibition [6]: -18.4%

N#Cc1ccncc1
growth inhibition [1]: 22.3%
growth inhibition [2]: -24.1%
growth inhibition [3]: 23.9%
growth inhibition [4]: -3.75%
growth inhibition [5]: 7.35%
growth inhibition [6]: 16%

CCCCOCN(COCCCC)C(C)Cc1ccccc1 (stereo not given)
growth inhibition [1]: 11.7%
growth inhibition [2]: -3.3%
growth inhibition [3]: -12.5%
growth inhibition [4]: 11.1%
growth inhibition [5]: -2.25%
growth inhibition [6]: -21.8%

c1ccc([As]2[As](c3ccccc3)[As](c3ccccc3)[As]2c2ccccc2)cc1 (stereo not given)
growth inhibition [1]: 99.5% (active)
growth inhibition [2]: 99.8% (active)
growth inhibition [3]: 99.8% (active)
growth inhibition [4]: 98.1% (active)
growth inhibition [5]: 99.2% (active)
growth inhibition [6]: 99.5% (active)

CN1CCc2ccc(O)cc2C1
growth inhibition [1]: 16.3%
growth inhibition [2]: 5.6%
growth inhibition [3]: 3.95%
growth inhibition [4]: -7.5%
growth inhibition [5]: 15.7%
growth inhibition [6]: 10.6%

COC1=CCC2=C(CC[C@H]3[C@H]2CCP3C)C1 (stereo not given in full)
growth inhibition [1]: 8.65%
growth inhibition [2]: -10.8%
growth inhibition [3]: -7.85%
growth inhibition [4]: -17.9%
growth inhibition [5]: 0.9%
growth inhibition [6]: 5.25%

CC1(C)N=C(N)N=C(N)N1c1ccc(CCc2ccc(Cl)c(S(=O)(=O)F)c2)c(Cl)c1
growth inhibition [1]: 99.3% (active)
growth inhibition [2]: 99.5% (active)
growth inhibition [3]: 99.3% (active)
growth inhibition [4]: 93.8% (active)
growth inhibition [5]: 98.3% (active)
growth inhibition [6]: 99.7% (active)

COc1ccc2c(c1)CC(CN1CCC3(CC1)C(=O)NCN3c1ccccc1)O2 (stereo not given)
growth inhibition [1]: 76.7% (active)
growth inhibition [2]: 57%
growth inhibition [3]: 86.4% (active)
growth inhibition [4]: 79% (active)
growth inhibition [5]: 55.5%
growth inhibition [6]: 78.5% (active)

BrCCCCCCBr
growth inhibition [1]: -5.65%
growth inhibition [2]: 5.8%
growth inhibition [3]: 3.25%
growth inhibition [4]: -29.3%
growth inhibition [5]: 5.6%
growth inhibition [6]: 5.4%

CCN(CCCl)c1cc(CN(C)C)cc(NC(=O)c2ccc(C(=O)Nc3ccccc3)cc2)c1
growth inhibition [1]: 0.7%
growth inhibition [2]: -18.4%
growth inhibition [3]: 5%
growth inhibition [4]: 26.2%
growth inhibition [5]: 23.9%
growth inhibition [6]: 12.4%

CCN(CC)CC(=O)c1ccccc1
growth inhibition [1]: -24.1%
growth inhibition [2]: -8.85%
growth inhibition [3]: -21.2%
growth inhibition [4]: 9.45%
growth inhibition [5]: 3.15%
growth inhibition [6]: -45.7%

O=C(Nc1cc(S(=O)(=O)F)ccc1Cl)Oc1ccc([N+](=O)[O-])cc1
growth inhibition [1]: 17.4%
growth inhibition [2]: 53.2%
growth inhibition [3]: 38.3%
growth inhibition [4]: 11.3%
growth inhibition [5]: 20.1%
growth inhibition [6]: 32.5%

O=c1c2ccccc2oc2ccccc12 (tested in a mixture with another compound)
growth inhibition [1]: 18.9%
growth inhibition [2]: 17.7%
growth inhibition [3]: 11.7%
growth inhibition [4]: 10.2%
growth inhibition [5]: 23.2%
growth inhibition [6]: 17.1%

[Se]c1nc(N2CCOCC2)ncc1-c1ccccc1
growth inhibition [1]: -18%
growth inhibition [2]: 0.5%
growth inhibition [3]: -17.2%
growth inhibition [4]: 0.5%
growth inhibition [5]: -3.3%
growth inhibition [6]: 9%

CC(=O)c1ccccc1N=Nc1ccc(N(CCCl)CCCl)cc1
growth inhibition [1]: -9.5%
growth inhibition [2]: -5.5%
growth inhibition [3]: 0.15%
growth inhibition [4]: 18%
growth inhibition [5]: 15.2%
growth inhibition [6]: -0.05%

CCC(=O)N(c1ccccc1)C(C)CN1CCC(O)(c2ccccc2)CC1 (stereo not given)
growth inhibition [1]: 4.2%
growth inhibition [2]: -12.4%
growth inhibition [3]: 5.9%
growth inhibition [4]: -37%
growth inhibition [5]: -10.4%
growth inhibition [6]: -8.15%

N#CC(C#N)=Cc1cccc(C#N)c1
growth inhibition [1]: -0.75%
growth inhibition [2]: 21.4%
growth inhibition [3]: -2.85%
growth inhibition [4]: 19.1%
growth inhibition [5]: -4.75%
growth inhibition [6]: 3.45%

CCC1(CC)C(=O)N(C)P(=O)(Oc2ccccc2)N(C)C1=O
growth inhibition [1]: 5.7%
growth inhibition [2]: 15.4%
growth inhibition [3]: 9.3%
growth inhibition [4]: 1.6%
growth inhibition [5]: 7.1%
growth inhibition [6]: 4.6%

ClCCN(CCCl)c1ccc(N=Cc2ccccc2)cc1
growth inhibition [1]: 24.9%
growth inhibition [2]: 17%
growth inhibition [3]: 7.35%
growth inhibition [4]: 4.3%
growth inhibition [5]: 19.4%
growth inhibition [6]: 44.6%

CCCCN=C=S
growth inhibition [1]: 45.7%
growth inhibition [2]: -11.7%
growth inhibition [3]: 21.8%
growth inhibition [4]: 5.15%
growth inhibition [5]: -3.8%
growth inhibition [6]: 19%

O=C(O)CCCNSc1ccccc1[N+](=O)[O-]
growth inhibition [1]: 71.2% (active)
growth inhibition [2]: 44.5%
growth inhibition [3]: 73% (active)
growth inhibition [4]: 48.9%
growth inhibition [5]: 68.4%
growth inhibition [6]: 72% (active)

Oc1ccc(C(O)C2CCCCN2)cc1O (stereo not given)
growth inhibition [1]: -10.5%
growth inhibition [2]: -20.9%
growth inhibition [3]: -0.25%
growth inhibition [4]: -17.9%
growth inhibition [5]: -16.8%
growth inhibition [6]: -0.45%

Cc1cccc(N)c1N
growth inhibition [1]: 24.1%
growth inhibition [2]: -15.1%
growth inhibition [3]: 11.1%
growth inhibition [4]: 0.4%
growth inhibition [5]: -0.45%
growth inhibition [6]: 13.7%

O=C(CCl)Oc1ccccc1Cl
growth inhibition [1]: -19.5%
growth inhibition [2]: -5.4%
growth inhibition [3]: -31.1%
growth inhibition [4]: -42.9%
growth inhibition [5]: -23.9%
growth inhibition [6]: -31.6%

CN1CCC2CC(=O)NC1(C)C2(C)C (stereo not given)
growth inhibition [1]: 13.2%
growth inhibition [2]: 2.05%
growth inhibition [3]: 17.9%
growth inhibition [4]: 4.5%
growth inhibition [5]: -2.2%
growth inhibition [6]: 11.9%

[O-][n+]1c2ccccc2nn1-c1ccc(N(CCCl)CCCl)cc1
growth inhibition [1]: 7.2%
growth inhibition [2]: 0.35%
growth inhibition [3]: -2.05%
growth inhibition [4]: -6.95%
growth inhibition [5]: -16.9%
growth inhibition [6]: -22.1%

N#CNc1nnnn1-c1ccccc1 (tested in a mixture with another compound)
growth inhibition [1]: 7.7%
growth inhibition [2]: 9.35%
growth inhibition [3]: 0.55%
growth inhibition [4]: 44.4%
growth inhibition [5]: 11.8%
growth inhibition [6]: -16.9%

CC(COC(=O)NCc1ccc(Cl)cc1Cl)OC(N)=O (stereo not given)
growth inhibition [1]: 2.6%
growth inhibition [2]: 0.35%
growth inhibition [3]: 4.25%
growth inhibition [4]: -12.8%
growth inhibition [5]: -5%
growth inhibition [6]: -8.65%

CCN(CC)CCN1CC2CCCCC2C1 (stereo not given)
growth inhibition [1]: 4.25%
growth inhibition [2]: 0.35%
growth inhibition [3]: 1%
growth inhibition [4]: 5.45%
growth inhibition [5]: 11.6%
growth inhibition [6]: 3%

Cc1nccc2c1[nH]c1ccc(Br)cc12
growth inhibition [1]: 13.7%
growth inhibition [2]: 11.6%
growth inhibition [3]: -7.55%
growth inhibition [4]: -2%
growth inhibition [5]: 9.55%
growth inhibition [6]: 1.25%

CC(C)C(=O)OCC1CCCN2CCCCC12 (stereo not given)
growth inhibition [1]: 26.9%
growth inhibition [2]: 26.4%
growth inhibition [3]: 11.9%
growth inhibition [4]: 19.2%
growth inhibition [5]: 30.3%
growth inhibition [6]: -35.2%

[CH3][Sb]1([Cl])[CH2]CC[CH2]1
growth inhibition [1]: 0.2%
growth inhibition [2]: 26.1%
growth inhibition [3]: -5.6%
growth inhibition [4]: -3.1%
growth inhibition [5]: 32.5%
growth inhibition [6]: 27%

CC1CC2CCC1(CO)CN2 (stereo not given)
growth inhibition [1]: -0.45%
growth inhibition [2]: 2.3%
growth inhibition [3]: 0.1%
growth inhibition [4]: 4.65%
growth inhibition [5]: 0.85%
growth inhibition [6]: 3.9%

CC(C)(C)C1=C(Br)C(F)(C(C)(C)C)OP1(=O)c1ccccc1 (stereo not given)
growth inhibition [1]: 88.7% (active)
growth inhibition [2]: 92.3% (active)
growth inhibition [3]: 90.5% (active)
growth inhibition [4]: 90.5% (active)
growth inhibition [5]: 90% (active)
growth inhibition [6]: 91.6% (active)

Fc1ccc(C2(N3CCC4(CC3)OCCO4)CCCCC2)cc1
growth inhibition [1]: -8.05%
growth inhibition [2]: 9%
growth inhibition [3]: 14.1%
growth inhibition [4]: -15.5%
growth inhibition [5]: 0.1%
growth inhibition [6]: 5.6%

Reference: PubChem BioAssay (NCI)
